The record followed here is PubChem BioAssay (NCATS).

SMILES strings stand for the structures. Results filed as inconclusive are left out. A number with no mark means an inactive call. The source made the active and inactive calls. Unless noted, calls come from the whole dose curve; as a rule, active = well fitted curve in the direction sought with a large enough effect; inconclusive = small, poorly fitted or top-dose-only effect, or another doubt; inactive = no such curve, though single readings can be large; an effect the other way counts as inactive or inconclusive.

Assay [1] can be described thus: qHTS for Inhibitors of Plasmodium falciparum (GB4) proliferation (AID 504315). Note: nearly all actives have a fitted effect of over 50% in size. Note: potency is the fitted concentration of half-maximal effect. Particulars: P. falciparum GB4 in erythrocytes, SYBR Green DNA, 72 h; series mostly up to 6.7 µM. The gist of the method: (§1)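 Parasite growth measured as SYBR Green DNA fluorescence (ex 485, em 535 nm) after overnight lysis following 72 h culture at 37 °C, 0.3% parasitemia, 2.5% hematocrit. Values normalized against DMSO and 0.29 uM artemisinin controls, with plate-stack correction.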
(In general: Quantitative high-throughput screening tests each substance at several concentrations.)

A short description of assay [2]: qHTS for Inhibitors of Plasmodium falciparum (7G8) proliferation (AID 504316). Note: nearly all actives have a fitted effect of over 65% in size. Note: potency is the fitted concentration of half-maximal effect. Particulars: P. falciparum 7G8 in erythrocytes, SYBR Green DNA, 72 h; series mostly up to 6.7 µM. The gist of the method:
as §1

Assay [3] in a line: qHTS for Inhibitors of Plasmodium falciparum (HB3) proliferation (AID 504318). Note: nearly all actives have a fitted effect of over 60% in size. Note: potency is the fitted concentration of half-maximal effect. Particulars: P. falciparum HB3 in erythrocytes, SYBR Green DNA, 72 h; series mostly up to 7.21 µM. In short, it runs like this: as §1
A short description of assay [4]: qHTS for Inhibitors of Plasmodium falciparum (CP250) proliferation (AID 504320). Note: potency is the fitted concentration of half-maximal effect. Particulars: P. falciparum CP250 in erythrocytes, SYBR Green DNA, 72 h; series mostly up to 6.7 µM. In short, it runs like this:
as §1

Assay [5] has as its target Atrial natriuretic peptide receptor 1 (Homo sapiens) (UniProt P16066). Briefly: Natriuretic polypeptide receptor (hNpr1) antagonism - Pilot CMLD screen (AID 1347052; calls by dose curve;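 note: HEK293 cells with hNpr1 stimulated by hNppA peptide at 0.1 nM; cGMP level read as GloSensor luciferase luminescence after agonist stimulation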). Particulars: HEK293 hNpr1 GloSensor cGMP luminescence, ANP-stimulated; series mostly up to 9.22 µM.

Atrial natriuretic peptide receptor 1 (Homo sapiens), sequence (P16066 whole entry, looked up): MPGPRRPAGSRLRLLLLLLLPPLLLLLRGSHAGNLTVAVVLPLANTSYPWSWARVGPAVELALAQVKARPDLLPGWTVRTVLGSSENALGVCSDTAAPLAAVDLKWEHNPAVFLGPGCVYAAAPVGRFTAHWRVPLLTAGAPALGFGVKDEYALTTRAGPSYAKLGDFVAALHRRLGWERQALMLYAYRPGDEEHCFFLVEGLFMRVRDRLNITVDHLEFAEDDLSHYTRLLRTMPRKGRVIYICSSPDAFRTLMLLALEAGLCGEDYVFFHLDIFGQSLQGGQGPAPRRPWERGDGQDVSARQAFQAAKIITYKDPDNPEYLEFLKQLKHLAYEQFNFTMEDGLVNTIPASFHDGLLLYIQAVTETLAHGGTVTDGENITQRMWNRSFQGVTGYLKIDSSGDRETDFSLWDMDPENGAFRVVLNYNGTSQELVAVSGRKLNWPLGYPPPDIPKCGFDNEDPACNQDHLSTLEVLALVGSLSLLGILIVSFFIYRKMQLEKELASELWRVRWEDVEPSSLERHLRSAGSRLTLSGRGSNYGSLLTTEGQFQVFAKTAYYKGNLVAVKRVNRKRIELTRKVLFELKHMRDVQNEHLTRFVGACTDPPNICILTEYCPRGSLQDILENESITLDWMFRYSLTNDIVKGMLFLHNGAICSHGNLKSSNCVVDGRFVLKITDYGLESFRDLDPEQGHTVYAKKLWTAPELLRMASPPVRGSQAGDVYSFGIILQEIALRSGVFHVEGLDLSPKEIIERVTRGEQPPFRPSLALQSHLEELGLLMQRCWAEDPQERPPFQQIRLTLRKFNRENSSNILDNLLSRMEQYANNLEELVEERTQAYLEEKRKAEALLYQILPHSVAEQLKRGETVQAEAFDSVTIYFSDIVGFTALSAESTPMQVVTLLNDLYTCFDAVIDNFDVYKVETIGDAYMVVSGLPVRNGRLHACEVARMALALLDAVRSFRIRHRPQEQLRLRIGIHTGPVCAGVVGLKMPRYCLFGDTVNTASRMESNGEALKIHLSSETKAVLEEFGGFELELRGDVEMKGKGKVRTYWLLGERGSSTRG

Turning to `C[C@@H]1C[C@](C)(C(=O)c2ccco2)C=C1c1ccco1`, the Potency entry in assay [1], in assay [2], in assay [3], in assay [4] and in assay [5] was “inactive” throughout.

For `CC(=O)OC[C@H]1O[C@H](C#Cc2ccccc2)C=C[C@H]1O`, the Potency entry in assay [1], in assay [2], in assay [3], in assay [4] and in assay [5] was “inactive” each time.

Regarding `COC(=O)c1ccc(CN2C(=O)[C@]3(OCCC=C[C@@H]3C)c3ccccc32)cc1`, the Potency result in assay [1], in assay [2], in assay [3] and in assay [5] was “inactive” in each case.

Take `COC(=O)CC=C1c2ccccc2OC[C@@H](OC)[C@H]1C`: the Potency result in assay [1], in assay [2], in assay [3], in assay [4] and in assay [5] was “inactive” each time.

In the case of `COc1cccc(CO[C@H]2C=C[C@@H](c3ccccc3)O[C@H]2CBr)c1`, the Potency entry in assay [1], in assay [2], in assay [3], in assay [4] and in assay [5] was “inactive” each time.

With `CCN1C(=O)[C@@H]2[C@H]3[C@H](O)[C@H](O)CC(=NO[C@H](C)c4cn([C@@H]5COC[C@@H]5O)nn4)[C@@H]3CC[C@H]2C1=O`, the Potency result in assay [1], in assay [2], in assay [3], in assay [4] and in assay [5] was “inactive” throughout.

Regarding `CCCC[C@]12Cc3cc(OC)c(OC)cc3[C@H](O1)C1=C(CC3(CCCCC3)OC1=O)O2`, the Potency result in assay [1], in assay [2], in assay [3], in assay [4] and in assay [5] was “inactive” throughout.

With `Cc1ccccc1Nc1oc(-c2ccccc2)nc1-c1ccccc1`, the Potency in assay [1] was 1900 nM (active); in assay [2], 1690 nM (active); in assay [3], 1690 nM (active). The Potency entry in assay [5] was “inactive”.

On to `CCN1C(N(C)CCOC)=NC(c2cccc(F)c2)C(C(=O)OC)=C1C` (stereo not given), for which the Potency entry in assay [1], in assay [2], in assay [3], in assay [4] and in assay [5] was “inactive” each time.

Turning to `C[C@@H]1C=CCCO[C@]12C(=O)N(Cc1ccc(F)cc1)c1cccc(Br)c12`, the Potency entry in assay [1], in assay [2], in assay [3], in assay [4] and in assay [5] was “inactive” throughout.

For `COc1cc(C(CC2=CCCCC2)NC(=O)C(F)(F)F)cc(OC)c1OC` (stereo not given), the Potency result in assay [1], in assay [2], in assay [3], in assay [4] and in assay [5] was “inactive” each time.

For the molecule `COc1cccc([C@@H]2Oc3ccc(Br)cc3C(=O)[C@@H]2OC(=O)N[C@H](C)C2CCCCC2)c1`, the Potency entry in assay [1], in assay [2], in assay [3], in assay [4] and in assay [5] was “inactive” each time.

Turning to `COC(=O)C(Cc1cc(Br)c(OC)c(Br)c1O)=NO`, the Potency entry in assay [1], in assay [2], in assay [3], in assay [4] and in assay [5] was “inactive” in each case.

Consider `O=C1OCCC=C1C(O)CCc1ccccc1` (stereo not given), for which the Potency result in assay [1], in assay [2], in assay [3], in assay [4] and in assay [5] was “inactive” throughout.

For `CCOC(=O)OC[C@H]1O[C@H](C#Cc2ccc(C(C)(C)C)cc2)C=C[C@H]1OC(=O)OCC`, the Potency in assay [1] is 1690 nM (active); in assay [2] it was 2130 nM (active). Besides, the Potency entry in assay [5] is “inactive”.

Take `C=CC[C@](C)(Nc1ccc(OC)cc1)C(=O)OCC`: the Potency entry in assay [1], in assay [2], in assay [3] and in assay [5] was “inactive” throughout.

As to `CC(=O)C1=C(C)N(Cc2ccccc2)C(=O)NC1c1ccc(Br)cc1` (stereo not given), the Potency result in assay [1], in assay [2], in assay [3], in assay [4] and in assay [5] was “inactive” each time.

Consider `Cc1cc2c(c(=O)n1Cc1ccccc1)[C@H]1O[C@](CCCCN3C(=O)c4ccccc4C3=O)(Cc3ccccc31)O2`, for which the Potency in assay [1] is 1900 nM (active); in assay [2] it was 1690 nM (active); in assay [3], 1690 nM (active); in assay [4], 1350 nM (active). Further, the Potency entry in assay [5] was “inactive”.

With `CCOC(=O)NN=C1C[C@@H](O)[C@@H](O)[C@@H]2[C@H]3C(=O)N(Cc4ccc5c(c4)OCO5)C(=O)[C@@H]3CC[C@@H]12`, the Potency entry in assay [1], in assay [2], in assay [3], in assay [4] and in assay [5] was “inactive” each time.

Take `COC(=O)N[C@@H](C=Cc1ccccc1)C(C(=O)OC)=C(C)NCc1ccccc1`: the Potency in assay [1] is 1690 nM (active). Further, the Potency entry in assay [5] was “inactive”.

For the molecule `COC(=O)N[C@@H](c1ccccc1)[C@]1(C(C)=O)CCCC1=O`, the Potency result in assay [1], in assay [2], in assay [3], in assay [4] and in assay [5] was “inactive” in each case.

As for `COc1cccc([C@@H]2[C@@H](C)CC[C@@H]3C(=O)NC[C@H](O)CN32)c1`, the Potency entry in assay [1], in assay [2], in assay [3] and in assay [5] was “inactive” throughout.

For the molecule `C=CC[C@@H]1C=C[C@H](ON=C(C)CCN2CCCc3nc(C)c(C)cc32)[C@H](CO)O1`, the Potency in assay [1] was 1900 nM (active); in assay [2], 75.7 nM (active); in assay [3] it was 2510 nM (active). In assay [5], the Potency entry is “inactive”.

With `COC(=O)NC(c1ccccc1)c1c[nH]c2ccc(OC)cc12` (stereo not given), the Potency entry in assay [1], in assay [2], in assay [3], in assay [4] and in assay [5] was “inactive” throughout.

Take `COC(=O)CCCC1=CC2=C(c3ccccc3)C(=O)C(C)(OC(=O)C3CCCC3)C(=O)C2=CN1CCN1CCOCC1` (stereo not given): the Potency entry in assay [1], in assay [2], in assay [3], in assay [4] and in assay [5] was “inactive” each time.

With `O=C1C2=C(C(=O)c3ccccc31)[C@H]1O[C@](CCCCN3C(=O)c4ccccc4C3=O)(Cc3ccccc31)O2`, the Potency in assay [1], in assay [2] and in assay [3] was 1690 nM (active) in each case. For the same molecule, the Potency result in assay [4] and in assay [5] was “inactive” in each case.

As to `COc1ccc2c(c1)O[C@H](c1ccc3c(c1)OCO3)[C@@H](OC(=O)Nc1ccc(C)c(Br)c1)C2=O`, the Potency result in assay [1], in assay [2], in assay [3], in assay [4] and in assay [5] was “inactive” in each case.
